# Source: PubChem BioAssay
# Compounds with a hit are over-represented: about 2.6% of the library has one in this group of screens.
# TCR-CD3 inh – human TCR-CD3 binding inhibition. TAMRA-labeled TCR probe fluorescence, biochemical. inhibition, % at 9.4 µM. hit rate 0.37% among 360,000; in the data active = inhibition above about 19%;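 note: recombinant mutant TCR 2C K166C tagged with TAMRA read by polarization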
# PRMT1 FP inh – PRMT1 (human) inhibition, primary screen; recombinant PRMT1, activity-based probe fluorescence polarization; Q99873; inhibition, % at 2.79 µM; hit rate 1.3% among 370,000; AID 652257;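 active = inhibition above about 21% made by adding two undisclosed values, limit read from the data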
# PME-1 primary – blocks human protein phosphatase methylesterase 1 | recombinant PME-1, FP-Rh probe fluorescence polarization | inhibition, % at 5.9 µM | hit rate 0.53% among 320,000 | AID 2130;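 active = inhibition above the campaign mean of all compounds plus 3 SD, cut at about 26% in these data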;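 note: competitive labeling of PME-1 active site by serine hydrolase directed probe; inhibitors block probe labeling so polarization falls and inhibition rises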
# Target sequence (Q9Y570 whole entry, looked up): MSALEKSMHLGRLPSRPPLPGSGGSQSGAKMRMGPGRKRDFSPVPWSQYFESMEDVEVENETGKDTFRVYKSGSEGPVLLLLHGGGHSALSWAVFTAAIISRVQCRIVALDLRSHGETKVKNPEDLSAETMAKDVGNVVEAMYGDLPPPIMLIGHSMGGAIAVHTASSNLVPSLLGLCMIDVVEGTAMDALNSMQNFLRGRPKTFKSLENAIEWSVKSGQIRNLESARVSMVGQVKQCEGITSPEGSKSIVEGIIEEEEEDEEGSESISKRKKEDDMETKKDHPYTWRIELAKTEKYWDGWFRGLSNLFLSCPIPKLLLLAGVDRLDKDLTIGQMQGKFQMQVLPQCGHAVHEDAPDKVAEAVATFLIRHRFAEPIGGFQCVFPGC
# PAD4 inh – inhibitors of human PAD4. hit rate 0.41% among 330,000. inhibition, % at 6.36 µM. recombinant PAD4, RCA probe fluorescence polarization;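 active = percent inhibition above a cutoff equal to the mean of all tested compounds plus 3 SD, cut at about 15% in these data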
# SIAE primary – human SIAE inhibition, primary screen; inhibition, % at 9.66 µM; hit rate 0.69% among 370,000; SIAE FP-Rh probe binding, fluorescence polarization;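 active = inhibition above a cutoff: mean of compounds within the control limits plus 3 SD of those, cut at about 17% in these data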
# Fam108B counter – counter-screen for RBBP9 inhibitors: inhibitors of mouse Fam108B | recombinant Fam108B, FP-Rh probe fluorescence polarization | inhibition, % at 9.51 µM | hit rate 0.33% among 300,000;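 active = inhibition above the screen mean inhibition plus 3 SD, computed separately per campaign, cut at about 18% in these data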;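 note: inhibitors lower polarization as less probe binds the enzyme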
# PRMT1 confirm – confirmation of human PRMT1 inhibitors; shares compounds with PRMT1 FP inh; recombinant His-PRMT1, activity-based probe fluorescence polarization; inhibition, % at 2.79 µM; hit rate 42% among 3,300;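 active = mean inhibition across replicates above the hit cutoff derived for the earlier primary screen, cut at about 22% in these data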
# Hits are given with their value; n = inactive; x = no result given.
SMILES,TCR-CD3 inh,PRMT1 FP inh,PME-1 primary,PAD4 inh,SIAE primary,Fam108B counter,PRMT1 confirm
COc1ccc2c(c1)CNC2CS(=O)(=O)NC1CCCC1 (centres undefined),x,n,x,x,n,x,x
CC1=CC(C)(C)N2C(=O)C(=O)c3cc(OC(=O)c4ccco4)cc1c32,n,n,n,n,n,n,x
COc1ccc(N2C(=O)CC(NCc3ccncc3)C2=O)cc1 (centres undefined),n,n,n,n,n,n,x
O=S(c1ccccc1O)S(=O)c1ccccc1O (centres undefined),n,88,x,x,n,x,95
CCC(C)(C)NC(=O)c1cc(S(=O)(=O)N2CCc3ccccc32)cn1C,n,26.3,n,n,n,n,n
NC(=O)COC(=O)c1cc(-c2ccco2)nc2ccccc12,n,28,n,n,n,n,n
COc1ccc(/C=N/Nc2nc(C)cc(-c3ccccc3)n2)c(OC)c1,n,n,n,n,n,n,x
CN1c2ccsc2/C(=N/Nc2ccccc2)CS1(=O)=O,n,38,n,n,n,n,n
O=C1CC(N2CCCCC2)C(=O)N1c1ccccc1 (centres undefined),n,81,n,n,n,n,n
O=C(OCCCN1CCC2(CCC(c3ccccc3)CC2)C1=O)c1ccccc1 (centres undefined),x,n,x,x,n,x,x
CCOC(=O)CC1=C(C#N)C(c2cccnc2)C(C(=O)OCC)=C(N)O1 (centres undefined),n,n,n,n,n,n,x
O=C(COC(=O)c1cccnc1)c1ccc(Cl)c(Cl)c1,n,n,n,n,n,n,x
O=C(CSc1nnc(-c2cnccn2)n1-c1ccccc1)c1ccc(F)cc1,x,n,x,x,n,x,x
CC(C)OC(=O)CSc1nnc(-c2ccc(C(C)(C)C)cc2)n1N,n,53,n,n,n,n,60
CSc1nc2c(c(=O)[nH]c(=O)n2C)n1Cc1ccc(Cl)cc1,n,66.2,n,n,n,n,n
CN1/C(=C/C(=O)C2CCC2)Sc2ccccc21,n,63,n,n,n,n,n
O=C1CC(NCc2ccc3c(c2)OCO3)C(=O)N1Cc1ccc2c(c1)OCO2 (centres undefined),n,56,n,n,n,n,n
COc1ccc(CCN2C(=O)CC(C(N)=O)SC2=Nc2ccccc2)cc1 (centres undefined),n,n,n,n,n,n,x
O=C(COc1ccccc1)Nc1nc(-c2ccncc2)cs1,n,35,n,n,n,n,34
COc1ccc(-c2c(Cc3ccccc3)nc(NC(=O)c3ccccc3)n2Cc2ccc(OC)cc2OC)cc1,x,n,x,x,n,x,x
Cc1sc2nc(Cc3ccccc3)[nH]c(=O)c2c1-c1ccccc1,n,n,n,n,n,n,x
CC(=O)N1[C@H](CO)[C@@H](c2ccccc2)[C@@H]1CN(C(=O)c1ccc(F)cc1)C(C)C,x,n,x,x,n,x,x
CN1/C(=C/C(=O)c2cccs2)Sc2ccccc21,n,25,n,n,n,n,n
Cc1ccccc1CN1CCN(C(=O)[C@H]2O[C@@H](n3ccc(=O)[nH]c3=O)[C@H](O)[C@@H]2O)CC1,n,n,x,x,n,x,x
CCOC(=O)Cn1cc(CN2C(C(=O)OC)CN(Cc3ccc(OC)cc3)CCS2(=O)=O)nn1 (centres undefined),x,n,x,x,n,x,x
SMILES,TCR-CD3 inh,PRMT1 FP inh,PME-1 primary,PAD4 inh,SIAE primary,Fam108B counter,PRMT1 confirm
COc1ccc(C(C(=O)N(C)C2CCCC2)N(Cc2ccc(F)cc2)C(=O)c2csc(-c3ccccc3)n2)cc1OC (centres undefined),x,n,x,x,n,x,x
COc1ccc(CN2C(=O)CN(S(C)(=O)=O)CC2(C)c2nnnn2C2CCCCC2)cc1 (centres undefined),x,n,x,x,n,x,x
Cc1ccc2c(c1)N(CCCC(=O)N(C)Cc1ccccc1F)C(=O)CO2,x,n,x,x,n,x,x
S=c1[nH]nc(-c2ccco2)n1/N=C/c1cccc(Cl)c1Cl,n,33,n,n,n,n,33
CC(=O)NS(=O)(=O)c1ccc(NC(=O)/C=C/c2ccco2)cc1,n,37,n,n,n,n,24
O=C1CC(N2CCCN(C3CC(=O)N(c4ccc(F)cc4)C3=O)CC2)C(=O)N1c1ccc(F)cc1 (centres undefined),n,78,n,n,n,n,n
CO/N=C/C(=N\Nc1ccc(C)cc1)C(=O)c1ccc(OC)cc1,n,n,n,n,n,n,x
CCCS(=O)(=O)c1c(S(=O)(=O)CCC)c2c(N)cccn2c1C(=O)c1ccc(F)cc1,n,26,n,n,n,n,n
Cc1ccccc1C(=O)n1ccc2ccc(-c3ccc4ccn(Cc5ccccc5)c4c3)cc21,x,n,x,x,n,x,x
Cc1ccccc1C1CCC2(CCC(=O)N2CC[C@@H](O)c2ccccc2)CC1 (some centres undefined),x,n,x,x,n,x,x
COc1ccc(NC(=O)COC(=O)Cc2ccsc2)c(OC)c1,n,n,x,n,n,x,x
Cn1ccc2c(N3CCOCC3)cc3c(c21)C1CCC3O1 (centres undefined),n,n,x,x,n,x,x
Cc1cc(C)n(CC(=O)NC2C(=O)N3C(C(=O)O)=C(CSc4nnc(C)s4)CSC23)n1 (centres undefined),n,35,n,n,n,n,n
COC(=O)c1ccc(N2C(=O)CC(Sc3n[nH]c(C)n3)C2=O)cc1 (centres undefined),n,44,n,n,n,n,50
Cc1cc(C)cc(OCC(=O)Nc2nc(-c3cccnc3)cs2)c1,n,35,n,n,n,n,n
CC(C)C[C@H]1COc2cc(F)ccc2S(=O)(=O)N1C,x,n,x,x,n,x,x
Cc1ccc(-c2csc3nc(C)n(-n4cccc4)c(=O)c23)o1,n,26,n,n,n,n,n
COC(=O)[C@]12C[C@H](CC(=O)N3CCCC3)C(=O)N(CCc3ccc(OC)c(OC)c3)C1=C[C@H](C(C)(C)C)O[C@@H]2C,x,n,x,x,n,x,x
CC(C)[C@H](NC(=O)OC(C)(C)C)c1nnc(S(=O)(=O)Cc2c(F)cccc2Cl)o1,n,30,n,n,n,n,n
Cc1ccc(NC(=O)CSc2nnc(-c3cccnc3)n2Cc2ccco2)c(C)c1,x,n,x,x,n,x,x
CCN1CCSc2ccc(C(=O)NCc3ccccc3F)cc21,n,51.9,n,n,n,n,n
CCOC(=O)CNC(=O)Cn1cnc2c(cnn2-c2ccc(C)cc2)c1=O,n,76,n,n,n,n,n
Cc1ccccc1-c1nnc2n1N=C(c1ccc(O)c(O)c1)CS2,x,n,x,x,n,x,x
CCN(CC)C(=O)CC[C@@H]1CC[C@]2(CCCN(C(=O)C(C)(C)C)C2)O1,x,n,x,x,n,x,x
Cc1c(C(=O)NCc2ccc3c(c2)OCO3)sc2nc(-c3ccc(F)cc3)cn12,n,29,n,n,n,n,n
Cc1ccc(Cn2c(=S)[nH]c3ccc(N4CCOCC4)cc3c2=O)o1,n,69,n,n,n,n,61
Cc1c(O)nc(SCC(=O)Nc2ccc3c4c(cccc24)CC3)n(-c2ccccc2)c1=O,n,29,n,n,n,n,23
CC(=O)c1ccc(NC(=O)c2sc3nc(N4CCOCC4)c4c(c3c2N)CCCC4)cc1,n,n,n,n,n,n,x
COC(=O)[C@]12C[C@H](CC(=O)NCC3CCCCC3)C(=O)N(CCC3=CCCCC3)C1=C[C@H](C(C)C)O[C@@H]2C1CC1,x,n,x,x,n,x,x
